# Sampled rows, rich in hits. Any-hit rate of the full collection: about 3.5%.
# FBW7 activator – FBW7 E3 ligase activators, primary screen, biochemical, AlphaScreen, human. AlphaScreen FBW7–phospho-cyclin E peptide binding, activator screen. normalized activity (activation), % at 26.1 µM. actives 0.13% (n = 650,000); in the data active = normalized activity above about 1.9%;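 also: purified mutant Fbw7 with reduced substrate affinity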
# TEAD-YAP inh – TEAD-YAP interaction inhibition, primary screen, TEAD-YAP interaction inhibitor project, luminescence, HEK-TIYL cells; TEAD-Gal4/YAP UAS-luciferase luminescence; inhibition, % at 9.12 µM; actives 1.4% (n = 640,000); in the data active = inhibition above about 32%;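 also: 0% = median of test compound wells and 100% = reference inhibitor wells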
# GPR151 ag – activators of human GPR151, primary screen, cell-based, PathHunter beta-arrestin, luminescence; G-protein coupled receptor 151 (Homo sapiens), Q8TDV0; PathHunter beta-arrestin GPR151 cells; activation, % at 11.2 µM; actives 1% (n = 650,000); AID 1508602, 2020; in the data active = activation above about 4.9%;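 also: 0% = median of compound wells and 100% = cells with positive control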
# MITF inh – MITF inhibitors, primary screen, biochemical, AlphaScreen, human; Microphthalmia-associated transcription factor (Homo sapiens), O75030; AlphaScreen MITF homodimerization, bead proximity signal; inhibition, % at 2.6 µM; actives 0.91% (n = 650,000); AID 1259374, 2018; in the data active = inhibition above about 50%;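 also: 0% = vehicle wells with protein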
# GPR151 conf act – GPR151 activators, triplicate retest, confirmation, cell-based, PathHunter beta-arrestin, luminescence; shares compounds with GPR151 ag; activation, % at 11.2 µM; 6,700 tested, under 10 active; GPR151 PathHunter beta-arrestin cells, 90 min; % of EA-reagent control over plate median;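 active = mean percent activation across replicates above the confirmation screen cutoff of 4.91%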
# GPR119 ag – GPR119 activators in beta-arrestin cells, counter-screen for GPR151 activator project, cell-based, PathHunter beta-arrestin, luminescence, triplicate; shares compounds with GPR151 ag; 90 min; 0 = compound-well median, 100 = enzyme-acceptor control; activation, % at 11.2 µM; actives 0.3% (n = 6,700);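 active = mean percent activation in the counterscreen above 29.09%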;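 also: counterscreen on off-target GPR119 to flag nonselective hits from the GPR151 activator screen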
# Numbers without * were called inactive; . = no result given.
SMILES,FBW7 activator,TEAD-YAP inh,GPR151 ag,MITF inh,GPR151 conf act,GPR119 ag
CCn1nc(-c2ccc(Cl)c(Cl)c2)nc2c(=O)n(C)c(=O)nc1-2,0,-40,-9,3,.,.
O=C1CN(S(=O)(=O)c2cccc(Cl)c2Cl)c2ccccc2N1,0,-8,6.8*,-2,1,1
CCOC(=O)c1c(NC(=O)c2cc(=O)c3ccccc3o2)sc2c1CCN(C(C)=O)C2,0,1,6.0*,-10,0,2
CCOC(=O)c1c(NC(=O)COc2ccc(C)cc2)sc2c1CCCC2,0,-6,5.1*,-7,0,14
Cc1ncn(-c2ccc(Nc3ncc4cccc(-c5ccccc5F)c4n3)cc2)n1,1,-14,-2,28,.,.
COc1ccc2c(c1)CC(c1nc3ccc(-c4ccncc4)cc3c(=O)[nH]1)CO2 (stereo not drawn),1,2,0,21,.,.
O=c1cc(-c2ccccc2)nc2nn[nH]n12,0,12,-6,3,.,.
Cc1ccc(/C=C(/C#N)C(=O)Nc2ncc(Cc3ccc(Cl)cc3)s2)o1,0,-1,3,1,.,.
O=[N+]([O-])c1c(N2CCCCC2)c([N+](=O)[O-])c2nsnc2c1N1CCCCC1,0,3,5.6*,13,-1,-10
O=[N+]([O-])c1ccc(Cl)c2c1C1C=CCC1C(c1ccccn1)N2 (stereo not drawn),-1,-5,5.1*,9,0,10
CCCCCn1c(=O)c2c(nc3n(Cc4ccc(OC)cc4)c(C)cn23)n(C)c1=O,0,7,4.9*,1,-1,-7
CCOC(=O)C1C2C=CC3(CN(C4CCCCC4)C(=O)C13)O2 (stereo not drawn),0,0,1,-3,.,.
CCc1cc2c(SCC(=O)Nc3sccc3C(N)=O)ncnc2s1,0,1,7.0*,-1,0,-8
Clc1ccc(SCCN2CCNCC2)cc1,0,11,0,31,.,.
CC(C(=O)NCc1ccco1)N1CCN(C)CC1 (stereo not drawn),0,6,2,-3,.,.
COc1ccccc1N1CCN(C(=O)c2sc3nc(C)nc(N(C)c4ccc(C(C)C)cc4)c3c2C)CC1,0,-6,-1,-3,.,.
CCNC(=O)CNS(=O)(=O)c1ccc(C)cc1,0,2,7.9*,4,0,1
Clc1ccccc1OCCN1CCNCC1,0,7,5.4*,3,1,9
CCC(C)NC(=O)c1ccc2nc(NC(=O)c3ccc([N+](=O)[O-])cc3)sc2c1 (stereo not drawn),0,3,8.8*,13,0,1
O=C(c1ccccc1F)N1CCN(Cc2c[nH]c3ccccc23)CC1,0,16,-1,35,.,.
Cc1nc2c(C(=O)NCc3ccccn3)cnn2c(C)c1Cc1cccc(Cl)c1,0,1,8.1*,-12,2,12
O=C(OCc1nc2ccccc2s1)c1ccc(S(=O)(=O)NCc2ccco2)cc1,0,-4,-1,14,.,.
COc1ccc(-c2noc(N3CCCC(C(=O)N4CCCc5ccccc54)C3)n2)cc1 (stereo not drawn),0,17,4,0,.,.
CCN(CC)c1cc(N)c([N+](=O)[O-])cc1F,0,12,6.5*,22,1,2
O=C(Nc1cccc(N2CCC(NCc3cccc(-n4cccn4)c3)CC2)c1)C1CC1,0,10,-1,-2,.,.
SMILES,FBW7 activator,TEAD-YAP inh,GPR151 ag,MITF inh,GPR151 conf act,GPR119 ag
Fc1ccc(CSc2ccc3nnc(-c4cccnc4)n3n2)cc1,-1,-16,5.3*,-2,0,1
Cc1ccccc1-n1c(O)c(C=NCCCC(C)C)c(=O)[nH]c1=O,0,10,8.5*,-3,0,13
CCc1ccc(N(C(=O)c2csnn2)C(C(=O)NC(C)(C)CC)c2ccncc2)cc1 (stereo not drawn),0,-8,22*,10,0,8
CC(C)c1ccccc1OCCCNC(C)(C)C,0,12,7.1*,38,0,1
O=C(NCc1cccnc1)C(=O)N/N=C/c1ccncc1,0,3,0,10,.,.
CN(CC(=O)N1CCC(Cc2ccccc2)CC1)S(=O)(=O)c1ccc2ccccc2c1,0,-10,5.7*,5,0,-3
CCN(CC)C(=O)C1CCCN(c2nc(NCCN(C(C)C)C(C)C)c3ncn(C(C)C)c3n2)C1 (stereo not drawn),0,11,2,-6,.,.
CN(C)c1ccc(C(=O)NCc2ccc3c(c2)CCO3)cc1,1,-3,0,-5,.,.
c1ccc2c(c1)CN(CC13CC4CC(CC(C4)C1)C3)C2,0,-1,3,-5,.,.
COC(=O)c1cc(C)sc1NC(=S)N1CCCCCC1,0,-22,8.7*,-8,1,-1
COc1cc(/C=C2\SC(=O)N=C2N)ccc1O,0,-2,-1,-1,.,.
Cc1ccc(CN2CCNC(=O)C2CC(=O)N2CCCN(Cc3ccccn3)CC2)o1 (stereo not drawn),0,-1,5.6*,13,0,1
O=C(O)c1cccc(N2CCCC2=O)c1,0,-6,5.4*,-4,0,12
Fc1ccc(/C=N/Nc2nc3ccccc3s2)cc1,0,-64,7.0*,3,-1,4
Cc1cc2nc(-c3cccc(NC(=O)C(C)C)c3C)oc2cc1C,0,0,1,-12,.,.
O=C(Cc1ccc2c(c1)OCO2)Nc1cc(Nc2ccccc2-c2nn[nH]n2)c(C(F)(F)F)cn1,1,5,-1,10,.,.
Cc1nc2c(C(=O)N3CCN(c4cccc(Cl)c4)CC3)cnn2c(C)c1Cc1ccccc1Cl,0,12,5.3*,2,0,-5
O=C(NC1CCCCC1)c1nn2c(C(F)(F)F)cc(-c3ccccc3)nc2c1Br,0,1,5.0*,0,0,1
O=C1C2C(c3ccc(Cl)cc3)OC3(C(=O)c4ccccc4C3=O)C2C(=O)N1c1ccccc1C(F)(F)F (stereo not drawn),0,-6,1,-10,.,.

# Screening data as filed in PubChem.
